Molecules are shown by their SMILES. Unmarked numbers belong to inactive results. This is one part of the list. The source made the active and inactive calls.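 The calls were made as follows, unless noted: active = inhibition above the hit cutoff set in the earlier primary screen (cut at about 27% in these data); inactive = the rest.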

For orientation: inhibition means the drop in the measured response relative to a control, in per cent.

Experiment [1] has as its target Protein phosphatase methylesterase 1 (Homo sapiens) (UniProt Q9Y570). Nature of the experiment: PME-1 inhibitor activity retest, confirmation, biochemical, fluorescence polarization, FP-Rh probe, triplicate (AID 2171).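 Also: 0% = enzyme with DMSO and 100% = wells lacking PME-1.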 The settings on record: recombinant PME-1, FP-Rh probe fluorescence polarization; at 5.9 µM; active compounds read high. (Fluorescence polarisation rises when a labelled molecule tumbles more slowly, as on binding a larger partner.)

In experiment [2] the target is Nuclear receptor coactivator 3 (Homo sapiens) (UniProt Q9Y6Q9). The experiment is described as follows: SRC3 coactivator transcriptional activity inhibitors, confirmation, cell-based, luminescence, quadruplicate (AID 588792;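 active = mean inhibition over 43.08%, the solvent-only control mean plus 3 SD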;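 also: 0% = DMSO treated cells and 100% = gossypol at 36 µM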). The settings on record: HEK293 GAL4-SRC3 luciferase reporter, at 3.6 µM, active compounds read high.
Nuclear receptor coactivator 3 (Homo sapiens), sequence (Q9Y6Q9 whole entry, looked up, the tested form may be a part): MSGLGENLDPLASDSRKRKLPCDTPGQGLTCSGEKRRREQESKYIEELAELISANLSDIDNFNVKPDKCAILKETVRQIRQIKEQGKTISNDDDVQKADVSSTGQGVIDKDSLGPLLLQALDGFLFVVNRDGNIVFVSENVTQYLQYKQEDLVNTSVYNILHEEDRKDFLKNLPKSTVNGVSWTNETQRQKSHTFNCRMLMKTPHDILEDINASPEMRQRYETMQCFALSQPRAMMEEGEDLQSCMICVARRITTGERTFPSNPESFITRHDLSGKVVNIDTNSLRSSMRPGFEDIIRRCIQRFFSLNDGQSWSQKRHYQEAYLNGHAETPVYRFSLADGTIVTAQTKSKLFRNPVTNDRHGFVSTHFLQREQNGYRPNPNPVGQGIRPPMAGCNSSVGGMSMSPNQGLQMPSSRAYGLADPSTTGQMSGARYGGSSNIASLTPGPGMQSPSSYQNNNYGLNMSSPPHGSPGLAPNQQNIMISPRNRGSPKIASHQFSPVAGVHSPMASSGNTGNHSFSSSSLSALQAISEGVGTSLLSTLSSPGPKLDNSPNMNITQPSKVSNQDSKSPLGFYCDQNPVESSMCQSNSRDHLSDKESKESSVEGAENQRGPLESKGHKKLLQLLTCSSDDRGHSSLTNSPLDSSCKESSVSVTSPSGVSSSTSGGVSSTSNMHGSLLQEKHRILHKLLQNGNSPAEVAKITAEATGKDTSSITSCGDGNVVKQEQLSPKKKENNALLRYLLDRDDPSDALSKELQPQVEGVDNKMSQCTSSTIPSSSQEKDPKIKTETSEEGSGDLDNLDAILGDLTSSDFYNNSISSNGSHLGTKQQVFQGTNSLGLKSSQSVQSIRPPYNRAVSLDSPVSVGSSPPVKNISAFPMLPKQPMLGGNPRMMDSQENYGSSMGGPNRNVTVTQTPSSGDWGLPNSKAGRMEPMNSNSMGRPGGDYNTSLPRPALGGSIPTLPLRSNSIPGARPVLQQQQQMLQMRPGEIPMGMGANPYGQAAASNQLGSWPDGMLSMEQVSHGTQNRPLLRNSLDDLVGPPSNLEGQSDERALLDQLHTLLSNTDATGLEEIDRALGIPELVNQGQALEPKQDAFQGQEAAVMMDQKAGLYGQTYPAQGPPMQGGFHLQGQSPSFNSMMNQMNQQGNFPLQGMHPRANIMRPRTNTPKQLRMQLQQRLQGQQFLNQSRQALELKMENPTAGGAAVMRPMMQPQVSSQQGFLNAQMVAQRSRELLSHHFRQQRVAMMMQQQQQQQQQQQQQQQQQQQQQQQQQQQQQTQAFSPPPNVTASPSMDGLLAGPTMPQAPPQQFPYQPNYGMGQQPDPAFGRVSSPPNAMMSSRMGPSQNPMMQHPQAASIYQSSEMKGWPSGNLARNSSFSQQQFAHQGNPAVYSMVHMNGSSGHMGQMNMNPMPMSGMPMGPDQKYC
For experiment [3], the system named is transactivating tegument protein VP16 (Human herpesvirus 1), Gal4-VP16 luciferase reporter. Nature of the experiment: VP16 transactivation inhibitors, counter-screen for SRC3 inhibitor project, cell-based, luminescence, high throughput (AID 588794; in the data active = inhibition above about 30%). The settings on record: mammalian cells, VP16-driven luciferase reporter luminescence; at 3.6 µM; active compounds read high. (In general: A counterscreen serves to expose hits that act by an unwanted route or on another target.)

The target of experiment [4] is Oxytocin receptor (Homo sapiens) (UniProt P30559). The experiment is described as follows: human OXTR agonists, confirmation, fluorescence, CHO-OTR cells, triplicate (AID 434963;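 active = mean activation above about 20% derived from the earlier single-dose screen, limit read from the data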;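 also: peak over minimum fluorescence ratio per well during a 100 second FLIPR read; 0% = DMSO alone and 100% = oxytocin high control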). The settings on record: Fluo-8 calcium fluorescence, agonist, at 3 µM, active compounds read high.
Oxytocin receptor (Homo sapiens), sequence (P30559 whole entry, looked up): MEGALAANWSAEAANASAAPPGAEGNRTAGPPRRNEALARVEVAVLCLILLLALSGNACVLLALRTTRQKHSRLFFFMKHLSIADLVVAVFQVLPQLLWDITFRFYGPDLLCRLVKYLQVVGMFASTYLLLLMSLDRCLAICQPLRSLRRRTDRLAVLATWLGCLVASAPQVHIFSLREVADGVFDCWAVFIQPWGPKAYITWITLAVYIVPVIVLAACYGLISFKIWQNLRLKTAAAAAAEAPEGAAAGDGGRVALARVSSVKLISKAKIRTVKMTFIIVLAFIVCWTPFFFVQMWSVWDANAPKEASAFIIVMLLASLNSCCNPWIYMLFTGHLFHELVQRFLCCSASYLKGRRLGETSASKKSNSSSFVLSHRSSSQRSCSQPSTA
For experiment [5], the target named is Vasopressin V1a receptor (Homo sapiens) (UniProt P37288). Nature of the experiment: V1a receptor agonists, calcium signal, counter-screen for OXTR agonist project, triplicate, fluorescence, CHO-V1R cells (AID 434991;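 active = mean activation over triplicate exceeds the hit threshold set in the earlier primary screen, cut at about 20% in these data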;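 also: peak over basal fluorescence ratio within a 100 second read; 0% = DMSO alone and 100% = 3 nM vasopressin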). The settings on record: Fluo-8 calcium fluorescence, at 3 µM, active compounds read high.
For experiment [6], the target named is Insulin-degrading enzyme (Homo sapiens) (UniProt P14735). The experiment is described as follows: human IDE inhibitors in live cells, confirmation, fluorescence polarization, HEK cells, FAbetaB substrate (AID 435028;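 active = mean inhibition across triplicate wells above the cutoff set by the earlier primary insulin-degrading enzyme screen, cut at about 16% in these data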;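 also: 0% = DMSO wells and 100% = 60 µM reference IDE inhibitor Ii1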). The settings on record: FAbetaB cleavage, at 5.59 µM, active compounds read high.
Experiment [7] can be described thus: cytotoxicity in HEK cells, cytotoxicity control for IDE inhibitor project, cell-based, luminescence (AID 449730; in the data active = inhibition above about 22%;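 also: 0% = vehicle wells and 100% = reference cytotoxic drug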). The settings on record: HEK293 cytotoxicity, ATP luminescence; at 5.59 µM; active compounds read high.
The target in experiment [8] is Nuclear receptor coactivator 1 (Homo sapiens) (UniProt Q15788). The experiment is described as follows: SRC1 coactivator transcriptional activity inhibitors, confirmation, cell-based, luminescence, quadruplicate (AID 588820;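 active = mean inhibition above 46.68%, the untreated control wells mean plus 3 SD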;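 also: 0% = DMSO wells and 100% = gossypol 36 µM treated wells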). The settings on record: HEK293 GAL4-SRC1 luciferase reporter, at 3.6 µM, active compounds read high.
Nuclear receptor coactivator 1 (Homo sapiens), sequence (Q15788 whole entry, looked up, the tested form may be a part): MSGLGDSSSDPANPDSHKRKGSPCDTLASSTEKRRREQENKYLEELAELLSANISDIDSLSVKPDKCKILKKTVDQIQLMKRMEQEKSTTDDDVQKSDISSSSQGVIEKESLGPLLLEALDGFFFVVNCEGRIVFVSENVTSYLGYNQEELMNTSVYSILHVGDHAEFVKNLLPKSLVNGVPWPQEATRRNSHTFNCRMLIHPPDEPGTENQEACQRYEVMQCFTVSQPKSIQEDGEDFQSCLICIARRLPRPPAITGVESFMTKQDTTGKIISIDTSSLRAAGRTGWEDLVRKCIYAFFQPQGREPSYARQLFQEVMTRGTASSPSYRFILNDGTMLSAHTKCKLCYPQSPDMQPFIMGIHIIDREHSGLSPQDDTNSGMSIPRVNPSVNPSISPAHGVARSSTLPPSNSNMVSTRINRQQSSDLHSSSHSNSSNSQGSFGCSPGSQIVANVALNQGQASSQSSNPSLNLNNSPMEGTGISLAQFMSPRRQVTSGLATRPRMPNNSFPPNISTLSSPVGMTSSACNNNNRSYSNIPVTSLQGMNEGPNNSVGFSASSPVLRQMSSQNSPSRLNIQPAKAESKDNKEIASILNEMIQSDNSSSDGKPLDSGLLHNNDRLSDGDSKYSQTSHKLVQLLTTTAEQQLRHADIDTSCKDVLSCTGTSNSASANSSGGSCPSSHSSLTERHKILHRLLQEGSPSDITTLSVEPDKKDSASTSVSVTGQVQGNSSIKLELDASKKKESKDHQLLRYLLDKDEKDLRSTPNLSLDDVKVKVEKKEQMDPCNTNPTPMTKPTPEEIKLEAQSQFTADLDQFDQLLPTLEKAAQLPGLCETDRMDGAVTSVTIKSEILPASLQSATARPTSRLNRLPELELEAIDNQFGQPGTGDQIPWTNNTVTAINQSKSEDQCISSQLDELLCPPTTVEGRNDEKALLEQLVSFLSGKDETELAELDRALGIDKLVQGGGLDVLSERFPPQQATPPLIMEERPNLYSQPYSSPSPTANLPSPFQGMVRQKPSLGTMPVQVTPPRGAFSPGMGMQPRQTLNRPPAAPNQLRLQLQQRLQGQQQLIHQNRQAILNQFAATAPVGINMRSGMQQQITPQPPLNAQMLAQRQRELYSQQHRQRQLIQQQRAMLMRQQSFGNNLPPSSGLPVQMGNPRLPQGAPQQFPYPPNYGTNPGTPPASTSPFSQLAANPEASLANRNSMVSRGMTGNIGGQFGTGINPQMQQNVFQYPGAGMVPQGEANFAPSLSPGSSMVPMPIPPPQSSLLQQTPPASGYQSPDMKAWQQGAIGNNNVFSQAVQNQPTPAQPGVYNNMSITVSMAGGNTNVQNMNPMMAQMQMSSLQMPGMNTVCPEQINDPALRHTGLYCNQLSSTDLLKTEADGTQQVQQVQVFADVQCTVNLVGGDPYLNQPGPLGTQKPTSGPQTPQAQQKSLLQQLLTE
A short description of experiment [9]: VP16 transactivation inhibitors, counter-screen for SRC1 inhibitor project, cell-based, luminescence, high throughput (AID 588824; in the data active = inhibition above about 25%). The settings on record: cell-based VP16 transactivation luciferase luminescence; at 3.6 µM; active compounds read high.
The subject of experiment [10] is transactivating tegument protein VP16 (Human herpesvirus 1). Nature of the experiment: VP16 transactivation reporter inhibitors, counter-screen for SRC2 inhibitor project, cell-based, luminescence, single concentration (AID 652007; in the data active = inhibition above about 36%). The settings on record: cell-based VP16 transactivation luciferase reporter, at 8.9 µM, active compounds read high.
The target of experiment [11] is Nuclear receptor coactivator 2 (Homo sapiens) (UniProt Q15596). Nature of the experiment: SRC2 coactivator transcriptional activity inhibitors, confirmation, cell-based, luminescence, HEK293, triplicate (AID 652008;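 active = mean inhibition above 46.5%, the solvent-only control mean plus 3 SD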;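 also: 0% = DMSO-treated cells and 100% = Gossypol at 36 µM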). The settings on record: HEK293 GAL4-SRC2 luciferase reporter, at 8.9 µM, active compounds read high. Background: Reporter assays use an easily measured gene product as a stand-in for the process of interest.
Nuclear receptor coactivator 2 (Homo sapiens), sequence (Q15596 whole entry, looked up, the tested form may be a part): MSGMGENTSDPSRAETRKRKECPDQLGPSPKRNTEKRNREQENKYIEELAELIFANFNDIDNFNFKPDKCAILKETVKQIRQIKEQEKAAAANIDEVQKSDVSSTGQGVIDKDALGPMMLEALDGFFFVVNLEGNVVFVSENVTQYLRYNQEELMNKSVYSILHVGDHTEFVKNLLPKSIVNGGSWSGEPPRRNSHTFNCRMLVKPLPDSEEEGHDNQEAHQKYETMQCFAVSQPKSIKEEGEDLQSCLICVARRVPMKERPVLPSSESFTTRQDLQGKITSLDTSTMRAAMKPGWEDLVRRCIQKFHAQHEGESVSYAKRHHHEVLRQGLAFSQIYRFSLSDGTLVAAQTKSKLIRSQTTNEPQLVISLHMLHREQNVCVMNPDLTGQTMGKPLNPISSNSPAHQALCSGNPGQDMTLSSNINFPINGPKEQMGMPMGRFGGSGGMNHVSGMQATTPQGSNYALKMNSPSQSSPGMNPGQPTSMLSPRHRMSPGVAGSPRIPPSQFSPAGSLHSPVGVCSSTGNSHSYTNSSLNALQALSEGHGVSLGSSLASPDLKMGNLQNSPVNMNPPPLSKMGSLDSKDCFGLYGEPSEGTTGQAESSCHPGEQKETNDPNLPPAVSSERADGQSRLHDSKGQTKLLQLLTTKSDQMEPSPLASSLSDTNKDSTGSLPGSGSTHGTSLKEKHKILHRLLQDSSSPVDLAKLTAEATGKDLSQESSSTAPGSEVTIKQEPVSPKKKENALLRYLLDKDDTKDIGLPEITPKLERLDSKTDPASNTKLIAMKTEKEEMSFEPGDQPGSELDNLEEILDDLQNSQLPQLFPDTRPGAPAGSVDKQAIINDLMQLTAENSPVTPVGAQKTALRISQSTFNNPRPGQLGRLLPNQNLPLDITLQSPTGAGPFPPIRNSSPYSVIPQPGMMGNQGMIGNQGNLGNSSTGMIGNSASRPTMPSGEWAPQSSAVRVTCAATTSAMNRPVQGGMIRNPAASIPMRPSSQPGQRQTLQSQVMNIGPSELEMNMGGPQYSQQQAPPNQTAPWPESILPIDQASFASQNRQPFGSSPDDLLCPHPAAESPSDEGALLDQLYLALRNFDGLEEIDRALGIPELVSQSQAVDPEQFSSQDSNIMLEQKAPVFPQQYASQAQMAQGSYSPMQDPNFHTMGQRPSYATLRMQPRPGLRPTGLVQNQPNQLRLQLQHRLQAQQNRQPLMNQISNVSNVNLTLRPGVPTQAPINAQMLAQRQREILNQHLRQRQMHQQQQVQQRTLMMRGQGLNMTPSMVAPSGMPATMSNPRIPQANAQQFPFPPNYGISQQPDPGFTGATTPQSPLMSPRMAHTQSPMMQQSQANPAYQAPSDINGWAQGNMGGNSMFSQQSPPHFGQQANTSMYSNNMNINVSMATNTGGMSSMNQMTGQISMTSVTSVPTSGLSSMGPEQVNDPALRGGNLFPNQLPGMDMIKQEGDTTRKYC

For experiment [12], the target named is Serine protease HTRA1 (Homo sapiens) (UniProt Q92743). Nature of the experiment: HTRA1 protease inhibitors, retest, confirmation, biochemical, fluorescence polarization (AID 540248;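 active = mean inhibition over three repeats above a set limit taken from the earlier primary screen, cut at about 37% in these data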;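 also: 0% = HTRA1 with DMSO and 100% = wells lacking HTRA1; inhibitors block probe binding so polarization drops and inhibition rises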). The settings on record: recombinant HTRA1, FP-rhodamine activity-based probe, at 5.96 µM, active compounds read high.
Experiment [13] can be described thus: StAR promoter reporter inhibitors, counter-screen for LRH-1 inverse agonist project, cell-based, luminescence, high throughput (AID 651611; in the data active = inhibition above about 28%). The settings on record: StAR promoter luciferase reporter counterscreen, at 3.6 µM, active compounds read high.
In experiment [14] the target is Nuclear receptor subfamily 5 group A member 2 (Homo sapiens) (UniProt O00482). The experiment is described as follows: LRH-1 (NR5A2) inverse agonists, retest, confirmation, cell-based, luminescence (AID 651613; in the data active = inhibition above about 42%;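 also: HEK293T cells co-transfected with LRH-1 and StAR promoter luciferase reporter; 0% = vehicle wells and 100% = parental cells lacking receptor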). The settings on record: cell-based LRH-1 luciferase reporter, inverse agonism; at 3.6 µM; active compounds read high.
The target in experiment [15] is Steroidogenic factor 1 (Homo sapiens) (UniProt Q13285). Nature of the experiment: SF1 (NR5A1) inverse agonists, counter-screen for LRH-1 inverse agonist project, cell-based, luminescence, high throughput (AID 651614; in the data active = inhibition above about 44%;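 also: cells cotransfected with StAR promoter reporter and SF1 expression vector; 0% = vehicle on cells with receptor and 100% = vehicle on cells lacking receptor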). The settings on record: cell-based SF1 luciferase reporter, at 3.6 µM, active compounds read high.
Experiment [16] in a line: VP16 transactivation reporter inhibitors, counter-screen for LRH-1 inverse agonist project, cell-based, luminescence, high throughput (AID 651615; in the data active = inhibition above about 33%). The settings on record: Gal4-VP16 luciferase reporter cells, at 3.6 µM, active compounds read high.

Protein phosphatase methylesterase 1 (Homo sapiens), sequence (Q9Y570 whole entry, looked up): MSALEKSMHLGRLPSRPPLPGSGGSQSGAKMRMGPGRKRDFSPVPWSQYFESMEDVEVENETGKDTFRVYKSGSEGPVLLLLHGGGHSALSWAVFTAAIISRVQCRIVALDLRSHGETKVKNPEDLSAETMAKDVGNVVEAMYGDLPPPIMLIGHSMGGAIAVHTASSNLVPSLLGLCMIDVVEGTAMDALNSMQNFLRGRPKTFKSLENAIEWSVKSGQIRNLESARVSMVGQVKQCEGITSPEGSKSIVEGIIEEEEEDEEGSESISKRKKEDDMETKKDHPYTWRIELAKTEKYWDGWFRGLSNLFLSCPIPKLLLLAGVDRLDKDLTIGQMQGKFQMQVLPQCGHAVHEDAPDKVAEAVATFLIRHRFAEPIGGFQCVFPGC

For the compound `Cc1[nH]c2c(C)cccc2c1CCNC(=O)c1ccc2c(c1[N+](=O)[O-])C(=O)c1ccccc1C2=O`, in experiment [1], the inhibition is 75.1% (active).
Still for that read-out and setting: in the case of `CCOc1cc(/C=N/NC(=O)c2cccc([N+](=O)[O-])c2)ccc1OS(=O)(=O)c1ccccc1` it was 19.9%; in that of `O=c1[nH]nc(CNc2ccc(O)cc2)c2ccccc12`, 8.74%; in that of `COc1cccc(-c2nc(NC3CCCC3)c3ccccc3n2)c1O`, 13.3%.
`Oc1nc(Nc2cccc(Cl)c2)sc1/C=C1\C=Nc2ccccc21`: in experiment [1], the inhibition is 26.6% (active).
Same read-out and setting: in the case of `Cc1ccc(C)c(NC(=O)COC(=O)c2cccc3c2C(=O)c2ccccc2C3=O)c1` it was 92.7% (active); in that of `CCn1c(CSc2n[nH]c(N)n2)nc2cc(C(=O)O)ccc21`, 33.5% (active).
The same measure, in the same setting: the figure for `CCN(CC)S(=O)(=O)c1ccc(C)c(NC(=O)COC(=O)c2ccc(C)c(S(=O)(=O)N3CCOCC3)c2)c1` is 49.7% (active); for `Cc1cccc2c(N=Nc3ccc(S(=O)(=O)Nc4cccc(Cl)c4)cc3[N+](=O)[O-])c(O)[nH]c12` it is -12.3%; for `Cc1onc(NC(=O)NC(=O)c2c(Cl)cccc2Cl)c1Br` it is 17.4%.
As to `Cc1c2cc(O)c(=O)cc-2oc2cc(O)c(O)cc12`, in experiment [1], the inhibition was 143% (active).
On the same count and under the same terms, in the case of `Cn1c(=O)c(Nc2ccc(O)cc2)c2c3c(cccc31)C(=O)c1ccccc1-2` it was 36% (active).
As for `CCC(=O)Nc1nc(C)c(-c2csc(Nc3cccc(O)c3)n2)s1`, the inhibition in [1] was 20%; in [2], 16.5%; in experiment [3], 47.6% (active).
For the compound `COc1ccccc1NC(=O)c1sc2nc(-c3ccco3)ccc2c1N`, the inhibition in [1] is 71.6% (active).
Regarding `Cc1ccc(NCC(O)C(O)C(O)CO)c(N=Nc2ccccc2)c1C` (centres undefined), the inhibition in experiment [1] was 50.7% (active).
`N#C/C(=C/c1ccc(N2CCCCC2)o1)C(=O)NCCc1c[nH]c2ccccc12`: the results for the inhibition in experiment [1], in [6] and in experiment [7] were 22.2%, 150% (active) and 5.73%, respectively. The activation is 33.6% (active) in experiment [4] and 52.1% (active) in experiment [5].
As to `Cc1ccc(C(C)C)c(OCc2ccc(C(=O)N/N=C/c3cccc(O)c3O)cc2)c1`, the inhibition in [1] was -4.31%; in experiment [2], 56.2% (active); in experiment [3], 32.4% (active); in experiment [8], 40.4%; in experiment [9], 27.9% (active); in experiment [10] it was 34.8%. Also, the inhibition in experiment [11] was 83.9% (active).
With `COc1ccc(O)c(/C=N/NC(=S)Nc2cccc(S(=O)(=O)N(C)C)c2)c1`, the inhibition in experiment [1] is 25.4%; in experiment [2], 24.6%; in experiment [3], 26.2%.
In the case of `Cc1ccc(Nc2nc(-c3ccc(O)cc3O)cs2)nc1`, the figures for the inhibition in experiment [1] and in [12] were 34% (active) and 50.7% (active), respectively.
Turning to `COc1cccc(/C=N/Nc2ccc([N+](=O)[O-])cn2)c1O`, the inhibition is 1.07% in experiment [1], 48% (active) in experiment [2] and 10.2% in [3].
For `O=C1C(Nc2ccccc2)=C/C(=N/S(=O)(=O)c2cccs2)c2ccccc21`, the inhibition in experiment [1] was 35.5% (active); in experiment [2], 79.7% (active); in experiment [3], 59.4% (active); in [8] it was 44.6%; in [9] it was 75.7% (active).
For the compound `CC(C)Nc1nnc(SCC(=O)Nc2ccc3c(c2)C(=O)c2ccccc2C3=O)s1`, the inhibition in [1] was 36.4% (active).
For the compound `Cn1nc(-c2ccccn2)nc2c(=O)n(C)c(=O)nc1-2`, the inhibition is 45.9% (active) in experiment [1]; 74.8% (active) in [2]; 62% (active) in experiment [3]; 3.11% in experiment [8]; 53.1% (active) in experiment [9]; 56.7% (active) in experiment [13]. Besides, the inhibition was 58.9% (active) in [14]; 73.7% (active) in experiment [15]; 75.1% (active) in experiment [16]; 13.4% in experiment [10]; 70.7% (active) in [11].
As to `CCN(CC)S(=O)(=O)c1ccc(N/N=C/c2ccc(O)cc2O)nc1`, the inhibition was 35% (active) in experiment [1]; 68.3% (active) in [2]; 67.3% (active) in experiment [3]; 63.5% (active) in experiment [8]; 58.3% (active) in experiment [9].
On to `COc1ccc(/C=N/NC(=S)Nc2ccccc2[N+](=O)[O-])cc1O`, for which the inhibition in experiment [1] was 43.4% (active); in experiment [2], -21.4%; in experiment [3] it was -47%; in experiment [8], -91.8%; in experiment [9], -70%.

These data come from PubChem BioAssay.
